In all, about 400,000 compounds went through this assay and about 13,000 (3.2%) were called active. Another 18% or so got no clear call; they are omitted. Calls come from the whole dose curve; as a rule, active = well fitted cell-killing curve with a large enough effect; inconclusive = small, poorly fitted or top-dose-only effect, or effect the other way; inactive = flat fitted curve, though single readings scatter. What follows is part of a selection rich in actives, with near analogues and random picks from the rest.
Experiment: qHTS assay for MDR1-selective chemotherapeutics: Primary screen using the drug-selected MDR subline cells KB-V1; note: nearly all actives have a fitted effect of over 60% in size
Conditions: KB-V1 MDR cells viability, CellTiter-Glo, 72 h; series mostly up to 46.1 µM; activity change, negative = cytotoxicity: at the top concentration
Procedure, shortened: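 Cytotoxicity toward P-gp-expressing KB-V1 cells was determined as loss of CellTiter-Glo luminescence after 72 h at 37 degrees C. Compounds were tested in quantitative HTS format across a concentration range, with curves fitted to normalized data.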
% is set by controls: 0 for no effect and ±100 for the full control effect; potency is the fitted concentration of half-maximal effect.

SMILES | Potency | activity change, negative = cytotoxicity
CC(C)CNS(=O)(=O)c1ccc(CCC(=O)NCc2ccc(Cl)cc2)cc1 | – | -5.32% (inactive)
CCCn1c(NCc2ccc(N(CC)CC)cc2)nc2ccccc21 | – | -22.9% (inactive)
O=C1Nc2ccccc2NC(c2ccc3c(c2)OCO3)=C1N(Cc1ccc(F)cc1)C(=O)c1ccco1 | – | 0% (inactive)
CCOC(=O)C1CCCN(C(=O)C2CCN(S(=O)(=O)c3ccc(Cl)c(C(F)(F)F)c3)CC2)C1 (stereo unspecified) | 20.6 µM (active) | –
CCc1ccc(S(=O)(=O)Nc2cc3c(C(=O)OCc4ccccc4)c(C)oc3c3ccccc23)cc1 | – | 0% (inactive)
O=C(NC1CCCC1)C1c2ccccc2OCC(=O)N1Cc1ccccc1 (stereo unspecified) | – | -6.86% (inactive)
Cn1c(-c2ccco2)nc2cc3ccccc3cc21 | 8.2 µM (active) | –
O=C(c1ccc2c(c1)N(Cc1ccccc1F)C(=O)c1ccccc1S2(=O)=O)N1CCOCC1 | – | -15.2% (inactive)
COC(=O)c1cc(Oc2ccc(S(=O)(=O)N3CCOCC3)cc2[N+](=O)[O-])cc(C(=O)OC)c1 | – | 1.19% (inactive)
COc1ccccc1N1CCN(Cc2ccc(OC)c3ccccc23)CC1 | 16.4 µM (active) | –
CCN(CC)S(=O)(=O)c1ccc(N(C)Cc2cccc(OC)c2OC)nc1 | 6.51 µM (active) | –
Cc1cccc(N(CC(=O)N2CCCC2)S(C)(=O)=O)c1C | – | -10.2% (inactive)
Cc1ccc(S(=O)(=O)n2nc(C)c(S(=O)(=O)N3CCCCCC3)c2C)cc1 | – | 0% (inactive)
CCOc1cc(-c2nnc(SCC(=O)NC3CCCC3)nc2-c2ccc(OC)c(OCC)c2)ccc1OC | – | 3.85% (inactive)
N=c1c2c(-c3ccccc3)c(-c3ccccc3)oc2ncn1Cc1ccco1 | 16.4 µM (active) | –
S=c1[nH]nc(-c2cc(-c3ccccc3)n[nH]2)n1/N=C/c1c2ccccc2cc2ccccc12 | – | 3.84% (inactive)
O=C1CC(c2ccccc2)CC2=C1C(c1ccco1)n1nc(C(F)(F)F)nc1N2 (stereo unspecified) | – | 0% (inactive)
COc1cc(OC)c(S(=O)(=O)Nc2ccccc2C(=O)O)cc1S(=O)(=O)Nc1ccccc1C(=O)O | – | 0% (inactive)
Cc1onc(-c2ccccc2)c1C(=O)NNC(=S)NC(=O)c1ccc(F)cc1 | – | -9.36% (inactive)
CCOc1ccc(S(=O)(=O)N2CCCC(C(=O)N3CCC(C(N)=O)CC3)C2)cc1Cl (stereo unspecified) | – | -2.55% (inactive)
Cc1ccc(C)c(N2CCN(C(=O)CCCCn3c(=O)[nH]c4ccccc4c3=O)CC2)c1 | 6.51 µM (active) | –
CC1(C)N=C(SCc2ccccc2Cl)c2ccccc2N1 | – | 12.4% (inactive)
COCCNc1nc(N)c([N+](=O)[O-])c(NCCO)n1 | – | 3.27% (inactive)
CS(=O)(=O)/C(C#N)=C/c1cccn1S(=O)(=O)c1ccc([N+](=O)[O-])cc1 | – | 14.5% (inactive)

SMILES | Potency | activity change, negative = cytotoxicity
COc1ccc2c(c1)CCc1cn3ncc(C#N)c3nc1-2 | 1.3 µM (active) | –
CCN1C(=O)c2ccccc2S(=O)c2ccc(C(=O)NCc3ccc(F)cc3)cc21 (stereo unspecified) | – | -21.4% (inactive)
CCOC(=O)C1C(=O)C=C(c2ccc(OC)cc2)CC1c1ccco1 (stereo unspecified) | 11.6 µM (active) | –
O=C(CN1CCN(c2nc(-c3ccccc3)cs2)CC1)NCc1ccc2c(c1)OCO2 | – | -8.12% (inactive)
COc1ccc(-c2nc3c4ccccc4n(CC(=O)Nc4ccc(C(C)=O)cc4)c(=O)n3n2)cc1 | – | 17.9% (inactive)
C[C@H]1CCC(=O)N([C@H](CSc2ccccc2)Cc2ccccc2)CC1 | – | -9.51% (inactive)
COC(=O)c1ccc(C(=O)OC)c(NC(=S)N2CCN(c3cc(Cl)ccc3C)CC2)c1 | 20.6 µM (active) | –
O=C(Nc1nnc(S(=O)(=O)N2CCCc3ccccc32)s1)c1cccc(F)c1 | – | -5.74% (inactive)
CCc1ccccc1NC(=O)N1CCN(C(=O)c2nsc3ccccc23)CC1 | – | -9.18% (inactive)
CC(=O)c1c(Nc2ccccc2)sc(C(=O)c2ccccc2)c1C | 3.66 µM (active) | –
O=c1c2ccccc2nc2n1C(CSc1ccc(F)cc1)CN2 (stereo unspecified) | – | -3.49% (inactive)
COc1ccc(-c2cc(C(=O)N3CCN(c4ccc(F)cc4)CC3)no2)cc1 | 18.4 µM (active) | –
COc1ccccc1N1CCN(C(=O)C2CCN(S(=O)(=O)c3c(C)noc3/C=C/c3ccc(C)cc3)CC2)CC1 | – | 0% (inactive)
CCCCS(=O)(=O)c1oc(-c2cccs2)nc1S(=O)(=O)c1ccccc1 | – | -0.671% (inactive)
CCOC(=O)C1CCCN(C(=O)c2cccc(S(=O)(=O)N3CCOCC3)c2)C1 (stereo unspecified) | – | -5.97% (inactive)
Cc1nnc(NC(=O)Nc2ccc(Cl)c(Cl)c2)s1 | 18.4 µM (active) | –
Cc1cc2c(cc1C)NC(c1ccccn1)C1=C(CC(C)(C)CC1=O)N2 (stereo unspecified) | – | -1.56% (inactive)
Cc1cc(C)cc(NS(=O)(=O)c2ccc(F)cc2)c1 | – | 1.11% (inactive)
CCOc1cc(N2CCOCC2)c(OCC)cc1NC(=O)COc1cccc(Cl)c1 | – | -16.4% (inactive)
CCn1c(/C=C/c2ccc([N+](=O)[O-])o2)nc2ccccc2c1=O | 5.17 µM (active) | –
Cc1ccc(CNC(=O)Nc2nnc([C@H]3C[C@H](O)[C@@H](CO)O3)s2)cc1 | – | 10.1% (inactive)
COc1ccc(CC(=O)Nc2ccc3c(c2)CCC3)cc1S(=O)(=O)N1CCOCC1 | – | 0% (inactive)
COc1ccc(CCNC(=O)CCCCn2c(=O)c3ccccc3n(Cc3ccccc3)c2=O)cc1OC | – | -6.38% (inactive)
Cn1c(=O)c2c(n3c4ccccc4nc13)NC(=O)CC2c1cccc(Cl)c1 (stereo unspecified) | inactive | –

SMILES | Potency | activity change, negative = cytotoxicity
Cc1nn(CC(=O)NCCc2ccccc2)c(=O)c2c1sc1ccccc12 | – | -11.2% (inactive)
Nc1nnc(SCC(=O)Nc2ccc3nc(SCC(=O)Nc4ccccc4)sc3c2)s1 | 23.1 µM (active) | –
Cc1ccc(NC(=O)C2(N3CCC3=O)CCCCC2)cc1 | – | 1.95% (inactive)
O=CNc1cc(-c2ccc(C(=O)N3CCOCC3)cc2)cn2c(-c3ccc(F)cc3)cnc12 | – | -18% (inactive)
CN(C)c1ccnc2sc(C(=O)c3ccccc3)c(N)c12 | – | 12.2% (inactive)
COc1ccc(NS(=O)(=O)c2cc(NC(=O)c3ccc(S(=O)(=O)N(C)C)cc3)ccc2N2CCOCC2)cc1 | – | 7.71% (inactive)
CC1(C)CN(CCc2ccccc2)C(=O)[C@H]1CC(=O)Nc1ccc(Br)cc1 | – | -1.58% (inactive)
COc1ccccc1N1CCN(C(=O)c2c(-c3c(Cl)cccc3Cl)noc2C)CC1 | – | 0% (inactive)
C[C@H]1CN([C@@H](C)CO)C(=O)CCCn2cc(nn2)CO[C@@H]1CN(C)S(=O)(=O)c1ccc(-n2cccn2)cc1 | – | 0% (inactive)
CCOCCc1nn2c(=O)cc(COC(=O)CNC(=O)c3ccc(C(C)(C)C)cc3)nc2s1 | – | 22% (inactive)
COc1cc(NC(=O)C2=CC(c3ccc(C)cc3)=NS(=O)(=O)N2C)cc(OC)c1OC | – | 8% (inactive)
Cc1cccc(CNC(=O)c2cnc3sc(N4CCCCC4)nn3c2=O)c1 | – | 0% (inactive)
CC(Nc1ccc(-c2nc(-c3ccco3)no2)cc1[N+](=O)[O-])c1ccccc1 (stereo unspecified) | – | 0% (inactive)
COc1ccc(S(=O)(=O)Nc2cc3c(C(=O)OC(C)C)c(C)oc3c3ccccc23)cc1 | 5.17 µM (active) | –
c1ccc(C2c3[nH]c4ccccc4c3CCN2Cc2cccn2-c2cccnc2)nc1 (stereo unspecified) | – | -0.759% (inactive)
Cc1cc2nc(-c3ccc(NC(=O)c4cc5ccccc5o4)cc3)oc2cc1C | – | 19% (inactive)
COc1ccc2[nH]c(=O)c(CN(Cc3nnnn3CCc3ccccc3)CC3CCCO3)cc2c1 (stereo unspecified) | – | -18.1% (inactive)
COC(=O)[C@@]1(Sc2ccc(C)cc2)CC(=O)N(c2cccc(SC)c2)[C@@H]1c1ccccc1 | 20.6 µM (active) | –
CCCOc1ccccc1C1CC(=O)Nc2cc3c(cc21)OCO3 (stereo unspecified) | 4.61 µM (active) | –
C[N+](C)(C)CCNC(=O)c1c[nH]c2ccccc12 | – | 19% (inactive)
O=C(Nn1cnc2ccccc2c1=O)c1ccccc1 | – | -7.07% (inactive)
CCC1CN(S(=O)(=O)c2cc(-c3cc(C)no3)ccc2C)c2cc(C)ccc2O1 (stereo unspecified) | – | -17% (inactive)
CCCCN1C[C@H](c2ccc(Br)cc2)[C@@H](CC(=O)Nc2ccc(Br)cc2)C1=O | – | -4.39% (inactive)
CCS(=O)(=O)N1Cc2ccccc2CC1C(=O)Nc1ccc(OC)cc1OC (stereo unspecified) | – | 3.09% (inactive)

SMILES | Potency | activity change, negative = cytotoxicity
Cn1c(-c2ccc(F)cc2)cnc1SCC(=O)NCc1ccco1 | – | -15.2% (inactive)
COCCCn1cc(CN2CC(N(C)C)CS2(=O)=O)nn1 (stereo unspecified) | – | -8.55% (inactive)
c1c2c(cc3sc(N4CCCCC4)nc13)OCCO2 | 20.6 µM (active) | –
COC(=O)C1(C(=O)OC)C/C=C\CN(S(=O)(=O)c2ccccc2[N+](=O)[O-])CCC1 | – | 3.37% (inactive)
CCOC1=C2CN(S(=O)(=O)c3ccc(C)cc3)[C@H](c3cccs3)C[C@H]2[C@H]2C(=O)N(c3ccccc3)C(=O)[C@H]2C1 | – | 14.3% (inactive)
O=C(C[C@H]1C[C@@H]2c3cc(NC(=O)C4CCC4)ccc3O[C@@H]2[C@H](CO)O1)NC1CCCCC1 | – | 10.9% (inactive)
CCn1nc(C)c(/C=N/NC(=O)Cc2ccc(Cl)cc2)c1C | – | 14.2% (inactive)
CC(C)Oc1cc(F)ccc1-c1cc(C(=O)Nc2cccc(Cl)c2)[nH]n1 | – | 0% (inactive)
CCCCCCCCN1C(=O)[C@H](CC(=O)NCC23CC4CC(CC(C4)C2)C3)C[C@@]2(C(=O)OC)CCCCC=C12 | – | -1.91% (inactive)
O=C1OCCC1=COCCCCOC=C1CCOC1=O | – | 21.3% (inactive)
Cc1ccc(-c2ccc(CN3C(C(C)C)C(=O)N(Cc4cn(CCC5OCCCO5)nn4)CCS3(=O)=O)cc2)cc1 (stereo unspecified) | – | -14.7% (inactive)
Cc1ccc(S(=O)(=O)N2C[C@]3(O)C[C@@H]4C(=O)N(c5ccccc5)C(=O)[C@@H]4C[C@]3(OC(=O)NC3CC3)C2)cc1 | – | 75.5% (inactive)
Cc1[nH]c2ccccc2c1C(=O)C(C)Sc1nnc(C2CC2)o1 (stereo unspecified) | 7.31 µM (active) | –
NC(=O)C1(N2CCCC2)CCN(Cc2ccccc2)CC1 | – | -12.1% (inactive)
COc1ccc(NC(=O)c2ccco2)cc1NC(=O)COc1ccc(C)c(C)c1 | – | -4.24% (inactive)
O=C(NC1CCCCCCC1)c1cccs1 | – | 1.97% (inactive)
N=C1C(c2nc3ccccc3s2)=C(O)CN1NC(=O)c1ccc([N+](=O)[O-])cc1 | 18.4 µM (active) | –
COc1ccc(-c2nc3ccc(Br)cn3c2Cc2ccc(C)cc2)cc1OC | – | 11.7% (inactive)
CC1=C(C(=O)N2CCOCC2)CC(CC(=O)NCCCN(C)C)C(=O)N1Cc1ccc(C(C)(C)C)cc1 (stereo unspecified) | – | 8.92% (inactive)
CC(C)CCNC(=O)c1[nH]c(C(F)(F)F)nc1-c1ccccc1 | – | -16.3% (inactive)
CC1CCCC(NC(=O)COC(=O)c2ccccc2C(=O)N(C)C2CCCCC2)C1C (stereo unspecified) | – | -16.4% (inactive)
Cc1ccccc1NC(=O)Cn1cc(C(=O)c2cccs2)c2ccccc21 | – | -23.2% (inactive)
Cc1sc2nc(-c3ccccc3F)oc(=O)c2c1C | – | 23.8% (inactive)
NC(=O)C1CCN(c2ncc(-c3ccc(Cl)cc3)s2)CC1 | – | 13.3% (inactive)

Source: PubChem BioAssay AID1347076 (National Center for Advancing Translational Sciences (NCATS), 2019)
